Records with an inconclusive call do not appear. The source made the active and inactive calls. Calls follow the shape of the dose curve; as a rule, active = well fitted curve in the direction sought with a large enough effect in the repeat runs; inconclusive = weak or mixed curves; inactive = no such curve, though single readings can be large; an effect the other way counts as inactive or inconclusive.
assay: qHTS RealTime-Glo MT Cell Viability Assay in HepG2 cells - 16 hour (AID 1224885); conditions: RealTime-Glo luminescence; series mostly up to 76.8 µM; activity change, negative = cytotoxic: at the top concentration
Outline: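 Luminescence read-out: viable HepG2 cells reduce a prosubstrate to a NanoLuc substrate, giving a signal proportional to live cell number. Reads taken at 0, 8, 16, 24, 32 and 40 h of compound exposure at 37 C.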
% is scaled to controls: 0 for no effect and ±100 for the full control effect.
Also: nearly all actives have a fitted effect of over 50% in size.

Row | SMILES | activity change, negative = cytotoxic
1 | C=CC(O)CCCCC (stereo not drawn) | 3.92% (inactive)
2 | COc1cccc([C@H](O)C2CCN(CCc3ccc(F)cc3)CC2)c1OC | -4.68% (inactive)
3 | Cc1nc2sccn2c(=O)c1CCN1CCC(=C(c2ccc(F)cc2)c2ccc(F)cc2)CC1 | -18.1% [at 35.3 µM] (inactive)
4 | C=C(C)C(=O)OCCCCCCCCCCOC(=O)C(=C)C | 0.897% (inactive)
5 | C=CC(=O)NC(C)(C)C | 0.972% (inactive)
6 | COc1ccc(C(=O)Nc2ccccc2)cc1[N+](=O)[O-] | -9.89% (inactive)
7 | Sc1nc(S)nc(S)n1 | 0.105% [at 35.3 µM] (inactive)
8 | CCCc1ccc(OC)cc1 | 3.68% (inactive)
9 | CC(C)CC(C)(C)C | -1.43% (inactive)
10 | C(/C=C/C=C/Nc1ccccc1)=Nc1ccccc1 | -3.36% (inactive)
11 | OCC(O)c1ccccc1 (stereo not drawn) | -0.659% (inactive)
12 | CO[C@@H]1[C@@H](O[C@@H]2O[C@H](C)[C@@H](O[C@H]3C[C@@](C)(O)[C@@H](O)[C@H](C)O3)[C@H](N(C)C)[C@H]2O)[C@@H](CC=O)C[C@@H](C)[C@@H](O[C@@H]2CC[C@H](N(C)C)[C@@H](C)O2)/C=C/C=C/C[C@@H](C)OC(=O)C[C@H]1OC(C)=O | -7.72% [at 35.3 µM] (inactive)
13 | O=C1c2ccccc2C(=O)C1c1ccc2ccccc2n1 | -15.5% [at 35.3 µM] (inactive)
14 | CC(=O)Nc1ccccc1O | 0.33% (inactive)
15 | O=C(OCCN1CCOCC1)c1cccnc1Nc1cccc(C(F)(F)F)c1 | -10.7% [at 35.3 µM] (inactive)
16 | Oc1ccc(Oc2ccccc2)cc1 | -13.9% (inactive)
17 | C=C[Si](OCC)(OCC)OCC | 0.105% (inactive)
18 | O=[N+]([O-])c1ccccc1CCO | 0.58% (inactive)
19 | O=C(Cl)c1cc(Cl)cc(Cl)c1 | -1.56% (inactive)
20 | CCC1=C(C)CN(C(=O)NCCc2ccc(S(=O)(=O)NC(=O)NC3CCC(C)CC3)cc2)C1=O (stereo not drawn) | -1.3% [at 35.3 µM] (inactive)
21 | CCCCCC1CCC(=O)O1 (stereo not drawn) | 2.34% (inactive)
22 | CCOc1cc(OCC)c(C(C)=O)cc1OCC | -2.15% (inactive)

assay: qHTS RealTime-Glo MT Cell Viability Assay in HEK293 cells - 24 hour (AID 1224886); conditions: RealTime-Glo luminescence; series mostly up to 76.8 µM; activity change, negative = cytotoxicity: at the top concentration; also: potency is read from the fitted curve at half-maximal effect; as to activity change, negative = cytotoxicity: top concentration of the series differs between compounds
Outline: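 Nonlytic real-time viability readout: viable cells convert prosubstrate to NanoLuc substrate, giving luminescence proportional to live cell number. HEK293, 600 cells/well, compound added after 5 h, continuous culture at 37 C.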

Row | SMILES | activity change, negative = cytotoxicity | Potency
23 | C=CC(=O)OCCCCCCCCCC | 8.64% (inactive) | –
24 | O=C(O)c1ccc2c(c1)nc(C(=O)NC1CCN(C3CC3)CC1)n2Cc1cc(-c2ccc(Cl)s2)on1 | 0.501% [at 15.8 µM] (inactive) | –
25 | CCCCCCCCCCCC(=O)OCC | 2.36% (inactive) | –
26 | CCCOC(C)=O | 1.44% (inactive) | –
27 | CCC(=O)O[C@@H]1C[C@H]2CC[C@]1(C)C2(C)C | -10.5% (inactive) | –
28 | O=C(O)c1cccnc1Nc1cccc(C(F)(F)F)c1 | -5.49% [at 35.3 µM] (inactive) | –
29 | Cc1ccc2ccccc2c1[N+](=O)[O-] | 1.95% (inactive) | –
30 | O=c1c2ccccc2oc2ccccc12 | -22.2% (inactive) | –
31 | CC(=O)c1ccc(Cl)c(Cl)c1Cl | -21.1% (inactive) | –
32 | C=CC(O)CCCCC (stereo not drawn) | 0.461% (inactive) | –
33 | Cc1nc2sccn2c(=O)c1CCN1CCC(=C(c2ccc(F)cc2)c2ccc(F)cc2)CC1 | – | 3.38 µM (active)
34 | C=C(C)C(=O)OCCCCCCCCCCOC(=O)C(=C)C | -14.6% (inactive) | –
35 | C=CC(=O)NC(C)(C)C | -2.28% (inactive) | –
36 | COc1ccc(C(=O)Nc2ccccc2)cc1[N+](=O)[O-] | – | 24.7 µM (active)
37 | Sc1nc(S)nc(S)n1 | 0.496% [at 35.3 µM] (inactive) | –
38 | CCCc1ccc(OC)cc1 | 10.4% (inactive) | –
39 | CC1=C(C)C(=O)C(CCCCC#CCCCC#CCO)=C(C)C1=O | – | 0.601 µM (active)
40 | C(/C=C/C=C/Nc1ccccc1)=Nc1ccccc1 | -15.4% (inactive) | –
41 | OCC(O)c1ccccc1 (stereo not drawn) | 0.761% (inactive) | –
42 | CO[C@@H]1[C@@H](O[C@@H]2O[C@H](C)[C@@H](O[C@H]3C[C@@](C)(O)[C@@H](O)[C@H](C)O3)[C@H](N(C)C)[C@H]2O)[C@@H](CC=O)C[C@@H](C)[C@@H](O[C@@H]2CC[C@H](N(C)C)[C@@H](C)O2)/C=C/C=C/C[C@@H](C)OC(=O)C[C@H]1OC(C)=O | -1.29% [at 35.3 µM] (inactive) | –
43 | CC(=O)Nc1ccccc1O | -3.7% (inactive) | –
44 | Oc1ccc(Oc2ccccc2)cc1 | – | 16.5 µM (active)
45 | C=C[Si](OCC)(OCC)OCC | 16% (inactive) | –
46 | CCCCCC1CCC(=O)O1 (stereo not drawn) | 21.1% (inactive) | –
47 | CCOc1cc(OCC)c(C(C)=O)cc1OCC | – | 19.2 µM (active)

assay: qHTS RealTime-Glo MT Cell Viability Assay in HEK293 cells - 8 hour (AID 1224887); conditions: RealTime-Glo luminescence; series mostly up to 76.8 µM; activity change, negative = cytotoxicity: at the top concentration; also: potency is read from the fitted curve at half-maximal effect; as to activity change, negative = cytotoxicity: top concentration of the series differs between compounds
Outline: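 Cells were seeded together with NanoLuc luciferase and a prosubstrate that viable cells reduce to a luciferase substrate. After a 5 h incubation at 37 C/5% CO2, compounds were added and luminescence was measured repeatedly during 40 h of treatment.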

Row | SMILES | activity change, negative = cytotoxicity | Potency
48 | C=CC(=O)OCCCCCCCCCC | 0.107% (inactive) | –
49 | O=C(O)c1ccc2c(c1)nc(C(=O)NC1CCN(C3CC3)CC1)n2Cc1cc(-c2ccc(Cl)s2)on1 | 8.44% [at 15.8 µM] (inactive) | –
50 | CC(COc1ccccc1)NC(C)C(O)c1ccc(O)cc1 (stereo not drawn) | -11.9% [at 35.3 µM] (inactive) | –
51 | Clc1nc2ccccc2nc1Cl | -6.12% (inactive) | –
52 | CCCCCCCCCCCC(=O)OCC | 1.64% (inactive) | –
53 | CCCOC(C)=O | 6.65% (inactive) | –
54 | Cc1c(-c2cccnc2)c2ccccc2n1CCCCC(=O)O | -0.782% (inactive) | –
55 | CCC(=O)O[C@@H]1C[C@H]2CC[C@]1(C)C2(C)C | -17.4% (inactive) | –
56 | O=[N+]([O-])c1cccc(I)c1 | -3.13% (inactive) | –
57 | O=C(O)c1c2ccccc2cc2ccccc12 | -17% (inactive) | –
58 | CCc1cnc(C(=O)O)c(C(=O)O)c1 | 5.13% (inactive) | –
59 | C=CC(O)CCCCC (stereo not drawn) | -1.41% (inactive) | –
60 | COc1cccc([C@H](O)C2CCN(CCc3ccc(F)cc3)CC2)c1OC | -6.45% (inactive) | –
61 | Cc1nc2sccn2c(=O)c1CCN1CCC(=C(c2ccc(F)cc2)c2ccc(F)cc2)CC1 | – | 3.01 µM (active)
62 | C=C(C)C(=O)OCCCCCCCCCCOC(=O)C(=C)C | -3.27% (inactive) | –
63 | C=CC(=O)NC(C)(C)C | 0.286% (inactive) | –
64 | CC1=C(C)C(=O)C(CCCCC#CCCCC#CCO)=C(C)C1=O | – | 0.535 µM (active)
65 | OCC(O)c1ccccc1 (stereo not drawn) | 1.11% (inactive) | –
66 | CO[C@@H]1[C@@H](O[C@@H]2O[C@H](C)[C@@H](O[C@H]3C[C@@](C)(O)[C@@H](O)[C@H](C)O3)[C@H](N(C)C)[C@H]2O)[C@@H](CC=O)C[C@@H](C)[C@@H](O[C@@H]2CC[C@H](N(C)C)[C@@H](C)O2)/C=C/C=C/C[C@@H](C)OC(=O)C[C@H]1OC(C)=O | 1.67% [at 35.3 µM] (inactive) | –
67 | CC(=O)Nc1ccccc1O | -8.84% (inactive) | –
68 | O=C(OCCN1CCOCC1)c1cccnc1Nc1cccc(C(F)(F)F)c1 | -26.7% [at 35.3 µM] (inactive) | –
69 | Oc1ccc(Oc2ccccc2)cc1 | – | 16.5 µM (active)
70 | C=C[Si](OCC)(OCC)OCC | 19.1% (inactive) | –
71 | O=[N+]([O-])c1ccccc1CCO | 13.1% (inactive) | –
72 | CCCCCC1CCC(=O)O1 (stereo not drawn) | 21.3% (inactive) | –
73 | CCOc1cc(OCC)c(C(C)=O)cc1OCC | – | 19.2 µM (active)

From PubChem BioAssay (Tox21)
